Screens as filed in PubChem.
Only some compounds are listed: those with a hit (about 3.9% of all), similar ones and a draw of the others.
ALR inh = inhibitors of human ALR sulfhydryl oxidase, primary screen, biochemical, H2O2 detection, HRP-luminol luminescence, single point | FAD-linked sulfhydryl oxidase ALR (Homo sapiens), P55789 | purified ALR, DTT oxidation | inhibition, % (test concentration not listed) | actives 3.8% (n = 290,000) | AID 485317, 2010;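 active = mean replicate inhibition above about 79%, with every replicate also reaching it, limit read from the data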
Target sequence (P55789 whole entry, looked up): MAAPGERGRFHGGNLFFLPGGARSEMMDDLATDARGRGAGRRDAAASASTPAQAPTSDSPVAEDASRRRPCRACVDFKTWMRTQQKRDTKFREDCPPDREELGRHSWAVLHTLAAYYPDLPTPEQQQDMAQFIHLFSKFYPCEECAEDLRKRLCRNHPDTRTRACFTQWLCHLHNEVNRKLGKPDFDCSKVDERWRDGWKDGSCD
Mot1-301 SUMO = yeast Mot1-301 growth rescue at high temperature, primary screen, SUMOylation pathway inhibitor project, S. cerevisiae, ATP luminescence, 38.5C; actives 1% (n = 320,000); S. cerevisiae Mot1-301 growth rescue; percent above DMSO median, 100 means doubled; growth rescue, % at 18.8 µM;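 active = every valid replicate shows activation above 250% relative to neutral control wells; inactive = the rest, any valid replicate at or below 250%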;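 also: OY570 slx delta 5 strain wells were the positive control but not used for scaling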
CDK5 inh = inhibitors of human CDK5/p35 kinase, primary screen, biochemical, single concentration; Recombinant CDK5/p35, ADP-Glo luminescence, 60 min; actives 0.01% (n = 330,000); inhibition, % at 10 µM;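 active = highest replicate inhibition of at least 50% and at least 75% of replicates reaching 50%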;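 also: plate controls were DMSO neutral control for no effect and GW8510 at 10 µM for full effect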
N-glyco inh = increase of ERlucT glycosylation luciferase signal, primary screen, N-linked glycosylation inhibitor project, D54 ERlucT cells, luminescence, set 2. D54 ERlucT glycosylation luciferase reporter, 24 h; percent of 100 nM tunicamycin response. reporter increase, % at 12.5 µM. actives 0.23% (n = 360,000);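 active = mean luciferase reporter signal, scaled so untreated is 0 and the glycosylation-blocking control 100, at or above a set limit in every replicate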;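 also: luciferase carries N-glycosylation sites so blocking glycosylation raises the light; 0% = median of neutral control wells and 100% = median of 100 nM tunicamycin wells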
CASP6 VEID inh = human caspase-6 inhibitors, primary screen, biochemical, VEID-R110 fluorescence, single point, set 2 | purified caspase-6, Z-VEID-R110 cleavage fluorescence | actives 0.53% (n = 350,000) | P55212 | inhibition, % at 12.5 µM;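 active = mean inhibition across replicates at least about 35%, with every replicate also reaching that limit, limit read from the data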;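 also: 0% = median of neutral control wells and 100% = no fluorescence left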
Target sequence (P55212 24-179 limits assumed): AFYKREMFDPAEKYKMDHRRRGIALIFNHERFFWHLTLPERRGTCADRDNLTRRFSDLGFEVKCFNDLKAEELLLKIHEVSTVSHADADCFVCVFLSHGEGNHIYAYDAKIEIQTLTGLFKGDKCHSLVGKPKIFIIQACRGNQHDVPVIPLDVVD
Target sequence (P55212 194-293 limits assumed): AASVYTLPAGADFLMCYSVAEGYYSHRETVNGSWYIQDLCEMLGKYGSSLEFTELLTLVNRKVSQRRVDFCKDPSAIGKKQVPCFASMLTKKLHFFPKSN
NSD2 HMT inh = NSD2 histone methyltransferase inhibitors, primary screen, biochemical, AlphaScreen, single concentration, set 2; Histone-lysine N-methyltransferase NSD2 (Homo sapiens), O96028; NSD2 peptide methylation, 120 min; inhibition, % at 12.5 µM; actives 0.54% (n = 310,000); AID 743445, 2014; in the data active = inhibition above about 50%
Starred values were filed as active, the others as inactive; i = inactive; . = not tested or not shown.

SMILES	ALR inh	Mot1-301 SUMO	CDK5 inh	N-glyco inh	CASP6 VEID inh	NSD2 HMT inh
O=C(CCNS(=O)(=O)c1ccc(Cl)cc1)N1CCN(c2ccccn2)CC1	1	269*	-2	0	-4	-3
CN1c2ccc(-c3ccccc3F)cc2[C@@H]2[C@@H](CCN2C(=O)NC2CCCCC2)[C@@H]1CO	.	.	.	.	0	.
CCC(=O)NC(=S)NNC(=O)c1ccc([N+](=O)[O-])cc1	19	-11	0	1	.	9
COc1ccc(-c2nc(CS(=O)CC(=O)NCCN3CCCCC3C)c(C)o2)cc1OC (centres undefined)	100*	18	0	4	-31	6
CCOc1ccc(N2CC(C(=O)Nc3ccccc3N3CCCC3)CC2=O)cc1 (centres undefined)	94*	14	-1	7	1	3
O=C(O)c1cccc(-c2ccc(/C=c3/sc4nc5ccccc5n4c3=O)o2)c1	.	4	-1	0	37*	31
CCCn1nnnc1NCc1ccc(N(CC)CC)cc1	98*	22	0	1	0	5
Cc1nc2ccccc2n1S(=O)(=O)c1ccc(S(=O)(=O)N2CCCCCC2)cc1	0	i	2	0	.	.
COc1cccc(S(=O)(=O)N(C)C[C@H]2Oc3cc(C#CCN(C)C)ccc3S(=O)(=O)N([C@@H](C)CO)C[C@@H]2C)c1	.	.	.	.	-2	.
O=C(CN1C(=O)NC(CCc2ccccc2)C1=O)NC1CC1 (centres undefined)	-16	-5	-1	2	-1	-5
S=c1[nH]nc(-c2ccc3ccccc3n2)n1-c1ccc2c(c1)OCCO2	90*	-5	2	1	3	1
CCN(CC)C(=O)CC(c1ccc(N(C)C)cc1)c1c(OC)cc(OC)c2ccc(=O)oc12 (centres undefined)	98*	-9	0	2	-2	.
CC(=O)/C(N=Nc1c(C)n(C)n(-c2ccccc2)c1=O)=C(\C)O	66	7	0	1	11	-7
Cc1occc1C(=O)NCc1ccccn1	82*	4	1	2	.	.
COc1ccc(NC(=O)N(C)C[C@H]2Oc3c(NS(C)(=O)=O)cccc3C(=O)N([C@@H](C)CO)C[C@H]2C)cc1	.	.	.	.	3	.
COc1ccc(NC(=O)Nc2ccc3c(c2)[C@H]2C[C@H](CC(=O)N4CCc5ccccc5C4)O[C@H](CO)[C@H]2O3)cc1	.	.	.	.	-1	.
COc1ccc(/C=N/NC(=O)c2ccncc2)cc1CN1CCN(c2ccc(F)cc2)CC1	99*	4	0	3	-2	8
O=C([C@H]1[C@H](CO)[C@H]2Cn3c(cccc3=O)[C@H]2N1CC1CCCCC1)N1CCOCC1	.	.	.	.	2	.
CN(C)CC(=O)N1[C@H](C(=O)NC2CCC2)[C@@H](CO)[C@@H]2Cn3c(ccc(-c4ccccc4)c3=O)[C@@H]21	.	.	.	.	-1	.
CN1/C(=C\C=C(C#N)C#N)C(C)(C)c2ccccc21	-9	34	0	2	-9	2
COc1cccc(C2NC(CCSC)(C(=O)O)C3C(=O)N(C(C)C)C(=O)C23)c1O (centres undefined)	98*	-1	2	3	2	.
O=C(Nc1ccc(Nc2ccccc2)cc1)c1ccccc1F	99*	23	0	4	0	3
O=C(CCN1CCc2ccccc2C1)Nc1ccc(F)c(F)c1	.	386	1	-1	1	-5
C[C@H]1CN([C@@H](C)CO)C(=O)c2cc(-c3ccc(F)cc3)cnc2O[C@H]1CN(C)C(=O)c1ccc(F)cc1	.	.	.	.	5	.
O=C(NC1CCCCC1)c1ccc(-c2ccccc2[N+](=O)[O-])o1	-25	0	2	-4	1	8
SMILES	ALR inh	Mot1-301 SUMO	CDK5 inh	N-glyco inh	CASP6 VEID inh	NSD2 HMT inh
CC(=O)Oc1oc(-c2ccccc2)nc1C=Nc1ccccc1	50	-9	-1	3	.	-2
COCC(=O)Nc1ccc2c(c1)C(=O)N(C)[C@@H]1CC[C@@H](CC(=O)Nc3ccccc3)O[C@H]1CO2	.	.	.	.	1	.
COc1cccc(Nc2ccc(N3CCCCC3)cc2)c1OC	100*	0	1	-15	4	.
COc1cccc(/C=N/NC(=O)CNC(=O)COc2ccccc2)c1O	.	8	0	-3	-6	0
CCc1ccc(-c2nc(CS(=O)CC(=O)NC3CC3)c(C)o2)cc1 (centres undefined)	98*	-5	0	4	5	0
COC(=O)C1C(O)=C(C(C)=N)C(=O)CC1(C)C (centres undefined)	98*	13	-2	0	.	-2
Cc1ccc(NCc2nc3ccccc3n2C)c(C)c1	98*	-5	3	-20	1	3
CCC(CN(C)C)Oc1cc(NCc2ccccc2)c2ncn(C(C)C)c2c1 (centres undefined)	.	.	0	-4	.	.
COc1ccccc1-n1c(SCC(=O)Nc2ccc(Br)cc2)nc(O)cc1=O	99*	1	0	-1	1	1
CCOc1ccc(-c2c(C(=O)N/N=C/c3ccccc3)nnn2-c2nonc2N)cc1	4	13	0	0	0	-2
Cc1noc(C)c1S(=O)(=O)Nc1ccc2c(c1)C(=O)N([C@H](C)CO)C[C@H](C)[C@H](CN(C)CC1CCCCC1)O2	.	.	.	.	-6	.
CCOc1ccc(NC(c2ccccc2)P(=O)(OC)OC)cc1 (centres undefined)	89*	8	0	1	0	5
COc1ccc2nc(C)cc(SCC(=O)Nc3c(C)cc(C)cc3C)c2c1	.	-15	8	0	.	0
CN(C)c1ccc(NC(=O)c2cccc(N3C(=O)C4C5C=CC(C5)C4C3=O)c2)cc1 (centres undefined)	99*	7	2	2	.	5
O=C(NCCc1ccncc1)[C@@H]1[C@@H](CO)[C@@H]2Cn3c(ccc(-c4ccccc4)c3=O)[C@H]1N2	.	.	.	.	-2	.
CCN1CCN(CCCNC(=O)c2ccc3c(c2)N(Cc2ccccc2)CCS3)CC1	99*	-16	1	-5	19	32
Cc1cc(=O)oc2cc3c(cc12)OCCN3	97*	-4	0	4	.	-3
Oc1ccc(-c2n[nH]c(C(F)(F)F)c2-c2ccccc2)c(O)c1	97*	-9	1	-7	.	.
C[C@@H]1CN([C@H](C)CO)C(=O)c2cccc(NC(=O)Nc3cccc4ccccc34)c2O[C@@H]1CN(C)C	.	.	.	.	-1	.
COc1ccccc1CNc1ccc(N2CCCCC2)cc1	98*	-5	-1	-7	.	.
Cc1ccc(S(=O)(=O)N(CC(=O)Nc2ccccc2C(=O)O)c2cccc(Cl)c2C)cc1	97*	5	-2	2	47*	9
CC(CCc1ccccc1)NC(=O)CN1CCN(Cc2ccccc2)C1=O (centres undefined)	-4	343	-2	-2	.	-2
C[C@H]1CN([C@@H](C)CO)C(=O)Cc2cc(NC(=O)C3CC3)ccc2O[C@H]1CN(C)S(=O)(=O)c1ccc(F)cc1	.	.	.	.	-3	.
